# Bioassay records as filed in PubChem BioAssay.
# Shiga toxin inh = A qHTS for Small Molecule Inhibitors of Shiga Toxin. AID 2315, 2010. Vero cells, Shiga toxin protein synthesis inhibition reporter. inhibition, % at 38.7 µM. 290,000 tested, 9.2% active; in the data active means inhibition mostly above about 28%, no sharp cut-off; inactive means mostly below about 43%; further: 0% is about no effect
# TbPYK inhibitor = qHTS of Trypanosoma Brucei Inhibitors | pyruvate kinase (Trypanosoma brucei), Q57TT1 | TbPYK enzyme, Kinase-Glo Plus ATP luminescence, 45 min | Potency, µM (top dose mostly 76.8 µM), without a hit: at the top dose activity, negative = inhibition, usual class: inhibitors | 410,000 tested, 0.12% active | AID 624173, 2012; further: potency means the concentration at half of the fitted maximal effect; on the % scale 0 is the no-effect control and ±100 the full control effect; nearly all actives have a fitted effect of over 50% in size
#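 Readout: single end-point luminescence (Kinase-Glo Plus, 10 min). Reaction conditions were TbPYK/substrate plus 130 uM ADP, 45 min at RT, pH 7.2 TEA buffer. No-enzyme wells served as controls, and data were normalized before concentration-response fitting.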
# RE007 growth inh = qHTS Assay for Inhibitors of the HIV-1 protein Vpr. S. pombe RE007 Vpr strain, BacTiter-Glo ATP luminescence, 24 h. AID 651644, 2012. Potency, µM (highest dose often 92.2 µM), for the others: top-dose activity change, negative = less growth, most hits filed as inhibitors. 360,000 tested, 0.21% active; active means well fitted falling curve with a large enough effect; inconclusive means small, poorly fitted or top-dose-only effect; inactive means no such curve, though single readings can be large or run the other way; further: potency means the concentration at half of the fitted maximal effect; on the % scale 0 is the no-effect control and ±100 the full control effect; nearly all actives have a fitted effect of over 50% in size
#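 Fission yeast RE007 carrying one integrated HIV-1 vpr copy, seeded at OD 0.01 in PMG+AL medium with 23 nL pinned compound. Grown 24 h at 30 degrees; viability read by BacTiter-Glo luminescence after 5 min.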
# FBPA Giardia inh = qHTS Assay for Inhibitors of Fructose-1,6-bisphosphate Aldolase from Giardia Lamblia | A8B2U2 | purified Giardia FBPA | 290,000 tested, 0.71% active | AID 2451, 2010 | Potency, µM (titrated, usually from 59.6 µM), for inactives: at the top dose activity, negative = inhibition, hits mostly inhibitors; further: potency means the concentration at half of the fitted maximal effect; on the % scale 0 is the no-effect control and ±100 the full control effect; nearly all actives have a fitted effect of over 55% in size
# Target sequence (A8B2U2 whole entry, looked up): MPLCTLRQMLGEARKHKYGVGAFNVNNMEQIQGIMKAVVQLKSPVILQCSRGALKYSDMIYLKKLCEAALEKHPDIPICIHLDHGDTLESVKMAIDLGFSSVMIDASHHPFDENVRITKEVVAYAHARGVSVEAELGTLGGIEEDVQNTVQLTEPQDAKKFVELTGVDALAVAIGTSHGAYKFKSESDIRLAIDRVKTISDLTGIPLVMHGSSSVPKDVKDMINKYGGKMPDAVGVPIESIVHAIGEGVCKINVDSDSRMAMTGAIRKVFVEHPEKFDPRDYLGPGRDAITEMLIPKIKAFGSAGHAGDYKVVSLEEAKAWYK
#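 40 nM FBPA preincubated 10 min at RT with compound (up to 57.5 uM final), then substrate plus GAPDH/TPI/NAD/arsenate coupling and diaphorase/resazurin added. Fluorescence read after 20 min at RT, 525/598 nm.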
# LmPK inh = qHTS Assay for Inhibitors of Leishmania Mexicana Pyruvate Kinase (LmPK). Q27686. purified LmPK, Kinase-Glo ATP luminescence, 1 h. Potency, µM (titrated, usually from 57.5 µM), for the others: at the highest dose activity change, negative = inhibition, usual class: inhibitors. 290,000 tested, 0.37% active; further: potency means the concentration at half of the fitted maximal effect; on the % scale 0 is the no-effect control and ±100 the full control effect
#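 Purified LmPK (0.1 nM) with 0.5 mM PEP and 0.1 mM ADP in imidazole buffer pH 7.2 with MgCl2/KCl, 1 h at room temperature. ATP formed was read by luciferase luminescence and normalized to no-enzyme and uninhibited controls.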
# Cycloheximide cs = Cycloheximide Counterscreen for Small Molecule Inhibitors of Shiga Toxin; cell reporter, cycloheximide protein synthesis inhibition counterscreen; max response, %; 300,000 tested, 12% active; AID 2314, 2010; in the data active means max response mostly above about 13%, no sharp cut-off; inactive means mostly below about 14%; further: read at 38.3 µM for the half of the compounds with a filed dose; 0% is about no effect
# An asterisk follows results filed as active; u = inconclusive; x = no result given; + = active, no number; [ ] = remark or other dose. Only a selection was taken, and hits are over-represented in it overall. Unless noted, the call rests on the fitted dose curve; in most records, active means well fitted curve in the direction sought with a large enough effect; inconclusive means small, poorly fitted or top-dose-only effect, or another doubt; inactive means no such curve, though single readings can be large; an effect the other way counts as inactive or inconclusive.
SMILES,Shiga toxin inh,TbPYK inhibitor,RE007 growth inh,FBPA Giardia inh,LmPK inh,Cycloheximide cs
CCOc1ccccc1NC(=O)CSc1nc2c(oc3ccccc32)c(=O)n1-c1ccc(F)cc1,x,1%,x,x,x,x
COc1cccc(C(=O)NN2CC(O)=C(c3nc4ccccc4s3)C2=N)c1,-13,-7%,-16%,2%,2%,-2
CN(C)c1ccc(C(=O)C(=O)c2ccccc2)cc1,67*,-10%,6%,13%,10%,49*
Cc1ccc(C(=O)OCC(=O)c2ccc[nH]2)s1,76*,-3%,3%,2%,-10%,30*
Cc1c(Cl)cccc1NC(=S)Nc1ccc(S(=O)(=O)Nc2ncccn2)cc1,x,-8%,-17%,x,x,x
COc1ccc(NC(=O)c2ccc(CNc3c(NC4CCCCC4)c(=O)c3=O)cc2)cc1OC,20,-6%,-2%,u,8%,4
COc1ccccc1CCNC(=O)C1(C)CC1(Cl)Cl (configuration not stated),26,2%,35%,2%,1%,15*
COc1ccc(Cn2c(CCC(=O)Nc3ccc(OC)c(Cl)c3)nc3cccnc32)cc1,x,-1%,x,x,x,x
O=c1c(-c2ccc(F)cc2)nc2cnc(N3CCOCC3)nc2n1CCc1ccccc1,x,x,x,0%,x,x
Cc1ccccc1Oc1ncnc(N)c1[N+](=O)[O-],-7,3%,3%,2%,12%,3
CCc1ccccc1NC(=O)CCn1cccn1,x,8%,x,x,x,x
C=CCn1c(COc2ccc(Cl)cc2)nnc1SCC(=O)N1CC(=O)Nc2ccccc21,-5,x,2%[3.69 µM],1%,3%,-3
Cc1nn(-c2cccc(C(F)(F)F)c2)c(Cl)c1/C=N/Nc1cccc(C(=O)O)c1,+,-4%,u,14%,-6%,106*
COc1ccc(CCC(=O)N/N=C/c2ccc3c(c2)OCO3)cc1,x,-2%,2%,x,x,x
O=[N+]([O-])c1ccc(Sc2ncc3ccccn23)nc1,17,-2%,25%,-1%,6%,-3
O=C(NNc1cc(Cl)ccc1Cl)c1cccs1,-2,0%,184%,3%,8%,-3
Cc1cccc(/C=N/NC(=O)c2ccc(Br)cc2)c1,70*,-15%,x,1%,-5%,34*
Nc1ccc(O)cc1C(=O)OCC(=O)C12CC3CC(CC(C3)C1)C2,42,u,8%,u,1%,20
C/C(=N/NC(=O)c1ccc(Cl)cc1Cl)c1cccnc1,25,7%,-14%,5%,-3%,29*
Cc1ccnc(SCc2cn3c(C)cc(C)nc3n2)n1,-11,-4%,-11%,-15%,9%,-2
COc1ccc(-c2nc3ccccc3nc2-c2ccccc2)cc1OC,-4,1%,3%,-10%,-3%,-1
COc1ccc(C2=NC(C)(C)N(CC(=O)Nc3cccc(C)c3)C2=O)cc1,x,3%,x,x,x,x
O=C(Nc1ccc(Cl)cn1)c1ccccc1[N+](=O)[O-],45,-9%,-4%,0%,0%[11.5 µM],18*
Cc1cc(/C=N/NC(=O)c2cccs2)c(C)n1-c1cnccn1,59*,-2%,1%,-9%,0%,48*
CCCc1cc(C(=O)Nc2cc(Cl)ccc2O)no1,92*,-2%,-5%,8%,-7%,31*
SMILES,Shiga toxin inh,TbPYK inhibitor,RE007 growth inh,FBPA Giardia inh,LmPK inh,Cycloheximide cs
O=C(C[C@H]1C[C@@H]2c3cc(NC(=O)c4cccnc4)ccc3O[C@@H]2[C@H](CO)O1)NCc1ccncc1,x,4%,-7%,x,x,x
CC(=O)NCCc1nc2cc(NC(=O)c3ccccc3Cl)ccc2n1C,26,2%,9%,-3%,-5%,17*
COCCn1c(C)cc(C(=O)COC(=O)c2ccc(Br)o2)c1C,55*,2%,7%,1%,0%,29*
Cn1c(NCc2cc(Br)ccc2O)nc2ccccc21,66*,-4%,-7%,5%,1%,27*
COc1ccc(C(=O)Nc2sc(C)c(C)c2CN2CC(C)OC(C)C2)cc1 (configuration not stated),68*,4%,-2%,4%,3%,31*
COc1cccc(-c2ccc(NC(=O)C3CCCN(Cc4cnc(C)n4C)C3)cc2)c1 (configuration not stated),-4,2%,8%,3%,2%,3
COc1ccccc1C(=O)COC(=O)C1CCN(S(=O)(=O)c2ccccc2)CC1,x,-2%,2%,x,x,x
CCOc1cccc(C(=O)Nc2cccc(NC(=O)c3ccco3)c2)c1,25,2%,-4%,2%,3%,25*
O=C(CN1CCN(C(=O)C2COc3ccccc3O2)CC1)Nc1ccccc1 (configuration not stated),-4,-2%,-18%,5%,2%,-2
Cc1cccc(C)c1N=C1NN=C(c2ccccc2F)CS1,14,-22%,u,5%,0%,7
NC(=O)COC(=O)c1ccccc1Nc1ccc(SC(F)F)cc1,40,10%,39%,3%,-5%,14*
Cc1cccc(N(C(=O)Cn2nnc(-c3ccccc3F)n2)C(C(=O)NC(C)(C)C)c2ccncc2)c1 (configuration not stated),-8,1%,-4%,3%,0%,-2
COc1cc(Cl)ccc1OCc1cc(C(=O)N(C)Cc2cn(C)nc2C)no1,1,-3%,4%,x,-6%,-2
CN1COc2ccc3ccccc3c2C1,4,0%,-6%,-10%,-2%,18*
Cc1cccc(-n2ncc3c(NCCN4CCOCC4)ncnc32)c1,-5,-1%,8%,-8%,-3%,2
O=C(CSc1nc2ccccc2c(=O)n1-c1ccccc1Cl)NC1CCS(=O)(=O)C1 (configuration not stated),x,2%,-18%,x,x,x
N#Cc1ccccc1COC(=O)c1ccc2c(c1)OCCO2,x,5%,-10%,x,x,x
CC1(C(=O)NS(=O)(=O)c2ccccc2)CCN1C(=O)c1ccc(C2CCCCC2)cc1 (configuration not stated),x,-12%,17%,x,x,x
COc1cc(/C=N\NC(=O)OC(C)(C)C)ccc1OC(=O)c1ccco1,82*,5%,-6%,-1%,6%,19
CC(C)Oc1ccc(CCN=C(N)N=C(N)N)cc1Cl,51*,11%,2%,4%,1%,29*
